# How the values were obtained:
# Assay in all cases: DAPPL (digital affinity profiling via proximity ligation, sequencing); 10 mM Tris-HCl pH 7.5, 50 mM NaCl, 1 mM DTT, 4% glycerol, room temperature, 30 min; GST-TFs on glutathione beads, 16-mer random dsDNA library, 0.1% formaldehyde crosslink after washing; high values mean tight binding
# FEV = molecular target: T1, FEV (Homo sapiens, UniProt Q99581 1-238); details: protein: recombinant; tags: N-terminal GST; dsDNA, one strand shown
# T1 sequence: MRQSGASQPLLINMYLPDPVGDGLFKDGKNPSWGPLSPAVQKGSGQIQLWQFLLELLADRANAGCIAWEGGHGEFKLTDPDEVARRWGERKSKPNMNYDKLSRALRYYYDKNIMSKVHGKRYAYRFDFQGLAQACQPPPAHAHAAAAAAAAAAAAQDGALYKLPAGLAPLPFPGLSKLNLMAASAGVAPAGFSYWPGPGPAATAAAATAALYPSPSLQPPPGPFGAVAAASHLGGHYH
# In short: (§1)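 A tag-only sample was pooled with DNA-barcoded human transcription factors that had been expressed in yeast as GST fusions and captured on glutathione beads. The pools were incubated for 30 min at room temperature with 200 nmole of a random double-stranded 16-mer DNA library in Tris/NaCl/DTT/glycerol buffer, then washed, crosslinked with 0.1% formaldehyde, proximity-ligated (BsaI/T4 ligase, 1 h, 37 °C), PCR-amplified and sequenced on an Illumina NextSeq500. Binding signal is each hexamer's read frequency for a factor divided by its frequency for the tag-only sample.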
# ETV5 = ETV5 (Homo sapiens, UniProt P41161 1-510); details: protein: recombinant; tags: N-terminal GST; dsDNA, one strand shown
# ETV5, sequence (P41161 whole entry): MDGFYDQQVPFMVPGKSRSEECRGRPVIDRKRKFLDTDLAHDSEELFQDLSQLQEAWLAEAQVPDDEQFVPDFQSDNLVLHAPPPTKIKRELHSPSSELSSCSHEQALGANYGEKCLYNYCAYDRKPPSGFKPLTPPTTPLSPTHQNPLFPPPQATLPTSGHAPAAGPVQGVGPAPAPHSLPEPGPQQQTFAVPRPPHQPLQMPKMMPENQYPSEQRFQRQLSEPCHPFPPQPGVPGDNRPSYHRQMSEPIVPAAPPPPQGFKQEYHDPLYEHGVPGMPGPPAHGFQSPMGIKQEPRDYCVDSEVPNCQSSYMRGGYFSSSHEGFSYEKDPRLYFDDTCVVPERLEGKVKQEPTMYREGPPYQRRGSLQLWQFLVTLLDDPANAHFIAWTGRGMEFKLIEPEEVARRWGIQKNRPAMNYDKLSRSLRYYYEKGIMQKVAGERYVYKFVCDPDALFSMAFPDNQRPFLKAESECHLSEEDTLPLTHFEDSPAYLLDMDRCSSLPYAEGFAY
# In short: as §1
# HSF1 = HSF1 (Homo sapiens, UniProt Q00613 1-529); details: protein: recombinant; tags: N-terminal GST; chain copies: 3; dsDNA, one strand shown
# HSF1, sequence (Q00613 whole entry): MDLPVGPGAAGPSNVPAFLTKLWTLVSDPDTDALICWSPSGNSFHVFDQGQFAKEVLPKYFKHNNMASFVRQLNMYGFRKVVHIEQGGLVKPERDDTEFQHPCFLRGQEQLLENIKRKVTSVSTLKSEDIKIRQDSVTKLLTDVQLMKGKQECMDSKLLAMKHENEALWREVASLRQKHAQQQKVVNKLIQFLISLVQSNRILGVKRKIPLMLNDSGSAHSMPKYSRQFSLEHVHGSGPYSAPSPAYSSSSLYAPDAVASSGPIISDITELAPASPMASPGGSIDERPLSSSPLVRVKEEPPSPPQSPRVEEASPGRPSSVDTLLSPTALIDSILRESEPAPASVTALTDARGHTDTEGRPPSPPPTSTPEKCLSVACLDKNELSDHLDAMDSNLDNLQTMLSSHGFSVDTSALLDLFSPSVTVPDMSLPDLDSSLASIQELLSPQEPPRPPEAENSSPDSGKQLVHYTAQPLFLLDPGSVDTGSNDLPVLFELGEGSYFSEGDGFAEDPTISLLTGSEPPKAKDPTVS
# In short: as §1
# SPIC = molecular target: T2, SPIC (Homo sapiens, UniProt Q8N5J4 1-248); details: protein: recombinant; tags: N-terminal GST; dsDNA, one strand shown
# T2 sequence: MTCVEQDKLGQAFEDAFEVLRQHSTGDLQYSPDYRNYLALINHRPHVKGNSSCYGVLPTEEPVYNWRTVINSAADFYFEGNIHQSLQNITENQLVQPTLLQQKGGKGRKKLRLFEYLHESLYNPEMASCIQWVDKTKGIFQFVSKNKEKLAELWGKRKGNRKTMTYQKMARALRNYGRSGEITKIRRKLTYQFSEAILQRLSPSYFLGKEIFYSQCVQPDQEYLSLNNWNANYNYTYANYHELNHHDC
# In short: as §1
# ELF4 = ELF4 (Homo sapiens, UniProt Q99607 1-663); details: protein: recombinant; tags: N-terminal GST; dsDNA, one strand shown
# ELF4, sequence (Q99607 whole entry): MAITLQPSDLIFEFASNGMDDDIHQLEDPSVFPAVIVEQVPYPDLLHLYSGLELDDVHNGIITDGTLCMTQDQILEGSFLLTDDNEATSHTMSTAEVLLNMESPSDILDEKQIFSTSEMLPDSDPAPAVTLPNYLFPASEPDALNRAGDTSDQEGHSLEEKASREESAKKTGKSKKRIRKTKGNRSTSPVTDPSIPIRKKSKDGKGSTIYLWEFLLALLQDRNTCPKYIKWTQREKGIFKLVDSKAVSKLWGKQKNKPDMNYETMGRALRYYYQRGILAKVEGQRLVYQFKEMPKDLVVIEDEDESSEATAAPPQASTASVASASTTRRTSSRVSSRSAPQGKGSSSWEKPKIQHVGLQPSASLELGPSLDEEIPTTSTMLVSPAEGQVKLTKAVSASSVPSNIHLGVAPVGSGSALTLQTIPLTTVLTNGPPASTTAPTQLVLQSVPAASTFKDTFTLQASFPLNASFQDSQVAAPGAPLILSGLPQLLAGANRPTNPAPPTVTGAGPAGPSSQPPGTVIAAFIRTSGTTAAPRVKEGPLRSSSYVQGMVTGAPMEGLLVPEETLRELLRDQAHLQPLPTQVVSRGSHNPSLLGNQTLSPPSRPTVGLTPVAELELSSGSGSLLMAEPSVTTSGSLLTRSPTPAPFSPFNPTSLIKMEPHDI
# In short: as §1
# ELK4 = molecular target: T3, ELK4 (Homo sapiens, UniProt P28324-2 1-405); details: protein: recombinant; tags: N-terminal GST; dsDNA, one strand shown
# T3 sequence: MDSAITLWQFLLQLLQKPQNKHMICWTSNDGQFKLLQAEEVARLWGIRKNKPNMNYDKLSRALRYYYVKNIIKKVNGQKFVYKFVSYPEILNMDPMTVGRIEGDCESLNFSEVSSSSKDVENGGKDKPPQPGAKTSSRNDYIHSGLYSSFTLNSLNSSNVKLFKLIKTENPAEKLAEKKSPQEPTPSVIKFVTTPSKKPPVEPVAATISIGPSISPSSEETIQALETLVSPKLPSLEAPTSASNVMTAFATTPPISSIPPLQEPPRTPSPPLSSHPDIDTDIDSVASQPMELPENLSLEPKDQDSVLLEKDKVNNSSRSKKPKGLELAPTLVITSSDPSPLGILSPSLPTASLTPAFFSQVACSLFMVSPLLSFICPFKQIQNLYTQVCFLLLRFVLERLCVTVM
# In short: as §1
# ETV2 = molecular target: T4, ETV2 (Homo sapiens, UniProt O00321 1-342); details: protein: recombinant; tags: N-terminal GST; dsDNA, one strand shown
# T4 sequence: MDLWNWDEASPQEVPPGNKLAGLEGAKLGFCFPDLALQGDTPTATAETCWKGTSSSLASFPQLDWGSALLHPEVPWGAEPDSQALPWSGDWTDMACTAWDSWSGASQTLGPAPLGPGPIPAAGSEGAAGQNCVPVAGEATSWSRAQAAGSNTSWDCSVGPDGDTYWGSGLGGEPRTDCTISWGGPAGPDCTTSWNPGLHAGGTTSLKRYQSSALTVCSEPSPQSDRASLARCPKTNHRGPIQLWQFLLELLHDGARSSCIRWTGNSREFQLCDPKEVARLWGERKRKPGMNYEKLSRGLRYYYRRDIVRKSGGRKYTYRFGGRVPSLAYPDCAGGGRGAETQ
# In short: as §1
# ELF3 = molecular target: T5, ELF3 (Homo sapiens, UniProt P78545 1-371); details: protein: recombinant; tags: N-terminal GST; dsDNA, one strand shown
# T5 sequence: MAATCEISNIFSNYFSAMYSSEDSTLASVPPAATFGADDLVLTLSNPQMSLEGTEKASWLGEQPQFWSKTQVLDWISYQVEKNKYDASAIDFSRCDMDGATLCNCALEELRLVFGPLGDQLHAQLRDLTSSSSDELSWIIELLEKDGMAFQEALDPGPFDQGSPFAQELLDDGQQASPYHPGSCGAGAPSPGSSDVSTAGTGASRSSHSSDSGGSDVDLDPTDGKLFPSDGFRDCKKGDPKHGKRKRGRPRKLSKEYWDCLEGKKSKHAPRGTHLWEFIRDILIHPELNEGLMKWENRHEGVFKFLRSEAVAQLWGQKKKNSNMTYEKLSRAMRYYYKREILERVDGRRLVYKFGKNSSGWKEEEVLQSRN
# In short: as §1
# CRX = CRX (Homo sapiens, UniProt O43186 1-299); details: protein: recombinant; tags: N-terminal GST; dsDNA, one strand shown
# CRX, sequence (O43186 whole entry): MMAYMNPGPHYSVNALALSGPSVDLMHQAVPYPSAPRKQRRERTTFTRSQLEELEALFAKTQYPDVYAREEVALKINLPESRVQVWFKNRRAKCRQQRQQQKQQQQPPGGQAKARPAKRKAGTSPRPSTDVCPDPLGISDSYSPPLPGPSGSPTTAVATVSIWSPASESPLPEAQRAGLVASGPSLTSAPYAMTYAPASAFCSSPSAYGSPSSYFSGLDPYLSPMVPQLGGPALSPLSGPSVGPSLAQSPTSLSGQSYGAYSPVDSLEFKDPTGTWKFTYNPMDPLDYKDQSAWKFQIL
# In short: as §1
# ETV1 = ETV1 (Homo sapiens, UniProt P50549 1-477); details: protein: recombinant; tags: N-terminal GST; dsDNA, one strand shown
# ETV1, sequence (P50549 whole entry): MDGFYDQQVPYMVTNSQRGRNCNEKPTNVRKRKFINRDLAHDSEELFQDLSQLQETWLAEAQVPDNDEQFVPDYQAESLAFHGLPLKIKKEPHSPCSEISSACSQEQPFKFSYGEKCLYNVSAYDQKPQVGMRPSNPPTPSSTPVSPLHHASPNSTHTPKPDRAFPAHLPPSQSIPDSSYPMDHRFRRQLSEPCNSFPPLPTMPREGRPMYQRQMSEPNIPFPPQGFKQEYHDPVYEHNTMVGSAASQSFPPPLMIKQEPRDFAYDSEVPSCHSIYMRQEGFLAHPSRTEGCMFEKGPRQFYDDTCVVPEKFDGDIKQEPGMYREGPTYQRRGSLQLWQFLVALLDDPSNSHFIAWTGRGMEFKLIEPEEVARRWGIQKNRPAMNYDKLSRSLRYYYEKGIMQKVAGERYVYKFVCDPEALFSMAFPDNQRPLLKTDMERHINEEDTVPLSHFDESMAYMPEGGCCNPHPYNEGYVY
# In short: as §1
sequence,measurement,setting,value
TACATC,binding signal,FEV,"1.77 fold enrichment (6-mer frequency, TF over GST control)"
same,binding signal,ETV5,"1.63 fold enrichment (6-mer frequency, TF over GST control)"
same,binding signal,HSF1,"1.09 fold enrichment (6-mer frequency, TF over GST control)"
same,binding signal,SPIC,"1.61 fold enrichment (6-mer frequency, TF over GST control)"
same,binding signal,ELF4,"1.56 fold enrichment (6-mer frequency, TF over GST control)"
same,binding signal,ELK4,"1.53 fold enrichment (6-mer frequency, TF over GST control)"
same,binding signal,ETV2,"1.65 fold enrichment (6-mer frequency, TF over GST control)"
same,binding signal,ELF3,"1.48 fold enrichment (6-mer frequency, TF over GST control)"
same,binding signal,CRX,"1.17 fold enrichment (6-mer frequency, TF over GST control)"
same,binding signal,ETV1,"1.64 fold enrichment (6-mer frequency, TF over GST control)"

# Reference: paper PMC7862700, “An all-to-all approach to the identification of sequence-specific readers for epigenetic DNA modifications on cytosine”
